Laboratory results reported in PubChem BioAssay AID504339 (National Center for Advancing Translational Sciences (NCATS), 2011).
Hit rate of the full screen: of about 390,000 compounds, about 17,000 (4.4%) were called active. Inconclusive results (about 8%) are left out. Calls come from the whole dose curve; as a rule, active = well fitted inhibition curve with a large enough effect; inconclusive = small, poorly fitted or top-dose-only effect; inactive = no such curve, though single readings can be large or run the other way. The list comes from a sample in which actives are over-represented; it also holds similar structures and randomly drawn compounds.

biological target: Lysine-specific demethylase 4A (Homo sapiens) (UniProt O75164); test: qHTS Assay for Inhibitors of JMJD2A-Tudor Domain; conditions: AlphaScreen JMJD2A-Tudor / H3K4me3 peptide binding; series mostly up to 114 µM; note: nearly all actives have a fitted effect of over 50% in size
Sequence (O75164 whole entry, looked up, the tested form may be a part): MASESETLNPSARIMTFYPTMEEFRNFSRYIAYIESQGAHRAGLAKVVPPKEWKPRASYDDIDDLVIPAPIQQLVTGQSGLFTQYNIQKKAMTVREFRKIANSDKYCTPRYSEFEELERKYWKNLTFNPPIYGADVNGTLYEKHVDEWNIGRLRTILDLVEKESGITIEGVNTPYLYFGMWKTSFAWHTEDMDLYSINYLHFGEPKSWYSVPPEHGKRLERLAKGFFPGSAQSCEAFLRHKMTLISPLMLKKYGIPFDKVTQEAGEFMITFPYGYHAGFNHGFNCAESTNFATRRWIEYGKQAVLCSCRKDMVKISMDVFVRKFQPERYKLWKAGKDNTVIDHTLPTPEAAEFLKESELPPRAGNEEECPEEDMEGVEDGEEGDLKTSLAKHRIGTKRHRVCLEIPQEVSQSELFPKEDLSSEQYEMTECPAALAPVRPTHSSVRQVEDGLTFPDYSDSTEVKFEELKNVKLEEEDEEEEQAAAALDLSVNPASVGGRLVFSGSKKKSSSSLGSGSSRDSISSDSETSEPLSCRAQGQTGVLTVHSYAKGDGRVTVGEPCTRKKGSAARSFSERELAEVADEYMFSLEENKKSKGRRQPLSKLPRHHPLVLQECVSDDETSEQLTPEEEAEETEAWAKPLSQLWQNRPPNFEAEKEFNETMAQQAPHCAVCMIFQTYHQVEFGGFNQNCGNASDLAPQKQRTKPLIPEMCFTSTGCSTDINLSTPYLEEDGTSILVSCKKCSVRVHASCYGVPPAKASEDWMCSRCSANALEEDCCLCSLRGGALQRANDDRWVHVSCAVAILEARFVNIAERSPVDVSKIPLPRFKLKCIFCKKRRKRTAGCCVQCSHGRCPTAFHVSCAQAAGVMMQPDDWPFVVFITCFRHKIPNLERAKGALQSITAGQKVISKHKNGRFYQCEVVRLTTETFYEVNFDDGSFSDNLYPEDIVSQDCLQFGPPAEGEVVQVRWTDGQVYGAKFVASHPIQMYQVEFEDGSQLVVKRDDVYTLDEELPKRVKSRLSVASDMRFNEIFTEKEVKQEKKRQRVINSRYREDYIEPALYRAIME
Potency is the fitted concentration of half-maximal effect.

Potency, inactive:
COc1ccc(CCN2C(=O)CC(N3CCC(C(N)=O)CC3)C2=O)cc1OC (stereo not drawn), COc1ccc(C)cc1NC(=O)C(=O)NCCc1sc(-c2cccc(C)c2)nc1C, COc1ccc(C2Nc3ccccc3C(=O)N2Cc2ccccc2)cc1Cn1nnc2ccccc21 (stereo not drawn), CCc1c(C)sc(NC(=O)C2c3ccccc3Oc3ccccc32)c1C(=O)OC(C)C, Cc1nn(-c2nc(-c3ccccc3)cc(C(F)(F)F)n2)c(C)c1Cl, CSc1ccccc1-c1nnc(NC(=O)c2ccc3c(c2)OCCO3)o1, Cc1ccc(C)c(N2CCN(C(=O)Cc3c(C(=O)O)c(C)cn3C)CC2)c1, Cc1ccc2[nH]c(C)c(CCNC(=O)NC3CCCCC3)c2c1, CCCOc1ccc(NC(=O)CC2C(=O)N(c3ccccc3)C(=O)N2Cc2ccco2)cc1 (stereo not drawn), CCC(=O)Nc1ccccc1-c1nc2ccccc2n(CC(=O)Nc2ccc(C)c(C)c2)c1=O, COc1ccc(NS(=O)(=O)c2cc3c4c(c2)CC(=O)N4CCC3)cc1Cl, Cc1nn(C)c(C(=O)NNC(=S)NC2CCCCC2)c1Cl, COc1ccccc1NC(=O)c1ccc2nc(N3C(=O)CCC3=O)sc2c1, Cc1ccc2nc(/C(C#N)=C/c3ccccc3F)[nH]c2c1, CCCN(CCC)CCNC(=O)Cn1cnc2sc(C)c(S(=O)(=O)N3CCC(C)CC3)c2c1=O, COc1ccc(Br)cc1CNC(=O)c1cc(=O)[nH]c2ccc(S(=O)(=O)N3CCCC3)cc12, CCN(C(=O)COC(=O)c1ccccc1O)c1cccc2ccccc12, CCOc1ccc(CNC(=O)c2cccc(Nc3nc4ccccc4n4nnnc34)c2)cc1OC, COc1cc(/C=N/O)cc(Br)c1OS(=O)(=O)c1ccc(C)cc1, CCC(=O)NNc1cc(=O)c2c(=O)n(C)c(=O)n(C)c2[nH]1, O=C(CCc1n[nH]c(=O)[nH]c1=O)N/N=C/c1ccc(Br)o1, O=C(Cc1ccccc1)Nc1ccc(NC(=O)c2cccnc2)cc1, Cn1nnnc1SCC(=O)N1CCN(Cc2ccccc2)CC1, CN(C)c1cc[n+](Cc2ccccc2)cc1, Cc1ccc(-c2onc(C)c2C)cc1S(=O)(=O)Nc1ccccn1, CCOC(=O)c1scc(-c2ccc(C)cc2)c1S(=O)(=O)Nc1cc(C)ccc1C, COc1cc(C2/C(=C(\O)c3ccc4c(c3)CC(C)O4)C(=O)C(=O)N2Cc2ccco2)ccc1O (stereo not drawn), CNC(=O)[C@]1(C(F)(F)F)C[C@H](CCc2ccccc2)CCCO1, Cc1cc(C(=O)O)ccc1[N+](=O)[O-], COc1ccc(-c2cc(C(=O)N3CCN(c4ccc(F)cc4)CC3)no2)cc1, CC(C)NC(=O)c1nn(-c2ccccc2F)nc1CO, Cc1cc(C)cc(NC(=O)CCCc2nc(-c3ccccc3Cl)no2)c1, O=C(Nc1nnc(S(=O)(=O)N2CCCCCC2)s1)c1cccc(Br)c1, Cc1cc2nc(C)n(CCCNC(=O)Nc3ccccc3)c2cc1C, Cc1nn(CC(=O)O)c(=O)c2cc3cc(F)ccc3n12, Cc1ccccc1-c1nc2scc(CCNC(=O)C(=O)Nc3ccc(F)cc3F)n2n1, O=C(NCCc1ccccc1)c1ccc2c(c1)N(Cc1ccc(F)cc1)C(=O)c1ccccc1S2(=O)=O, O=C(CCSCc1ccccc1F)N1CCN(c2ccc(Cl)cc2)CC1, COc1ccc(N2C(=O)CSC23C(=O)N(Cc2cccc(F)c2)c2ccccc23)cc1Cl (stereo not drawn), COc1cc(OC)c(NC(=O)c2cc(S(=O)(=O)N3CCCC3)cn2C)cc1Cl, COc1ccccc1-c1noc(-c2ccc(NCc3ccccc3)c([N+](=O)[O-])c2)n1, CCOc1ccc(CCNC(=O)c2c(C)oc3ncn(C)c(=O)c23)cc1, COc1ccc(S(=O)(=O)NCc2cccn2Cc2cccc(C)c2)cc1Cl, COc1ccc(COCC(O)CN2CCC(C(N)=O)CC2)cc1 (stereo not drawn), COc1ccc(S(=O)(=O)c2c(Nc3cccc(Cl)c3)sc(C(=O)c3ccccc3)c2N)cc1, CCOC(=O)C1=C(CN2CCCCCC2)NC(=O)NC1c1cccc([N+](=O)[O-])c1 (stereo not drawn), CCOc1ccc(N2C(=O)CN(c3cccc4ccccc34)C2=S)cc1, CCc1cc2c(cc3c(=O)n(CC(=O)N4CCN(c5cc(Cl)ccc5C)CC4)ncn32)s1, Cc1ccccc1NC(=O)c1c(NC(=O)c2ccccc2F)sc2c1CCC(C)C2 (stereo not drawn), CCOc1ccc(C2C(C(=O)Nc3ccc(Cl)cc3)=C(C)Nc3nc(C(F)(F)F)nn32)cc1 (stereo not drawn), COc1ccc(NC(=O)CSc2nc3ccccc3n2CC(=O)N2CCCCC2C)cc1 (stereo not drawn), COc1cc2c(cc1OC)C(c1ccccc1Br)NC(=O)C2 (stereo not drawn), CCc1cccc(NC(=O)c2cnc(N3CCOCC3)c3ccccc23)c1, COc1ccc(Cl)cc1NC(=O)CSc1nc(-c2cccs2)cc(C(F)(F)F)n1, CC1CCC2(CC1)N=C(c1ccccc1)C(=O)N2CC(=O)Nc1ccc(F)c(Cl)c1 (stereo not drawn), CCO/C=C1\C(=O)N(c2ccc(OCC)cc2)C(=O)c2ccccc21, CCC(=O)c1ccc(OCC(O)Cn2nc(C)c(C(C)=O)c2C)cc1 (stereo not drawn), CCOC(=O)c1cccc(NS(=O)(=O)c2cc(-c3cnc(C)o3)ccc2OC)c1, CCOC(=O)c1sc2nc(CSCC(=O)OCc3ccc(C(=O)OC)o3)[nH]c(=O)c2c1C, CCOC(=O)c1cccc(NS(=O)(=O)c2cn(C)c(C)n2)c1, CCc1cccc(CC)c1NC(=O)Cn1c(=O)c(-c2cc(C)ccc2NC(C)=O)nc2ccccc21, Cc1cccc(C(C)C)c1NC(=O)C(NS(=O)(=O)c1cccc2nsnc12)c1ccccc1 (stereo not drawn), COc1ccc(CNC(=O)CS(=O)Cc2nc(-c3cccc(C)c3)oc2C)cc1 (stereo not drawn), Cc1ccc(CN2CCCn3nc(C(=O)NCc4ccccc4Cl)cc3C2=O)cc1, CCOc1ccc(NC(=O)Cn2c(=O)n(CCCC(=O)NCc3ccc4c(c3)OCO4)c(=O)c3ccccc32)cc1, Cc1cccc(NC(=O)c2ccc(F)c(S(=O)(=O)N(C)C3CCCCC3)c2)c1, COc1ccc(NC(=O)CN2CCCN(Cc3ccccc3)S2(=O)=O)cc1, COc1ccc(-c2c(C)c3ccc(O)c(CN4CCCC4)c3oc2=O)cc1OC, Nc1ncc(S(=O)(=O)Nc2ccc(OC(F)(F)F)cc2)cn1, COc1cc(C2c3c(oc4ccccc4c3=O)C(=O)N2c2nc(C)c(C)s2)ccc1O (stereo not drawn), COC(=O)c1ccccc1SC1CC(=O)N(c2cccc(C)c2)C1=O (stereo not drawn), Cn1nc(-c2ccccc2)c2cc([N+](=O)[O-])ccc21, O=C(O)CSc1ccc(S(=O)(=O)N2CCCC2)cn1, COC(=O)c1cc(S(=O)(=O)N2CCN(c3cc(Cl)ccc3C)CC2)c[nH]1, Cc1ccc(C)c(N2CCN(c3ccc4cc(S(=O)(=O)N5CCC(C)CC5)ccc4n3)CC2)c1, COc1ccc(CNC(=O)c2cc3c(s2)-c2ccccc2OC3)cc1, Cn1c(=O)c2c(n3c4ccccc4nc13)NC(=O)CC2c1cccc(Cl)c1 (stereo not drawn), CCn1c(COc2c(C)cccc2C)nnc1SCc1nc2ccccc2c(=O)[nH]1, Cc1ccc(-n2ncc3c(=O)n(Cc4cccc(C(F)(F)F)c4)cnc32)cc1C

Potency, active:
COc1ccc(-c2cc(C3CCN(c4ncccc4[N+](=O)[O-])CC3)[nH]n2)cc1 56.2 µM, CCOc1ccc(C(=O)/C=C/c2cn(CC(O)CN3CCCCCC3)c3ccccc23)cc1 (stereo not drawn) 70.8 µM, CC(C)c1cc(C(=O)O)n[nH]1 28.2 µM, O=C(Nc1ccccc1)Oc1cccc2cccnc12 15.8 µM, CC(CN1CCCCC1)c1ccccc1 (stereo not drawn) 3.98 µM, CCN(CC)P(=O)(/C(Cl)=C\Nc1c(C)n(C)n(-c2ccccc2)c1=O)N(CC)CC 15.8 µM, CC(=O)Nc1ccc(S(=O)(=O)Nc2ccc(N3CCCCC3)cc2)cc1 20 µM, CC(NS(=O)(=O)c1ccccc1)c1n[nH]c(=S)n1-c1ccccc1 (stereo not drawn) 25.1 µM, COc1cccc(Cn2c(SCc3ccc(C(=O)N4CCC(C)CC4)cc3)nc3ccncc32)c1 5.62 µM, COc1ccc(CN2CCCC(C(=O)N3CCCCC3)C2)cc1 (stereo not drawn) 79.4 µM, CCCn1c(NCc2ccc(N(CC)CC)cc2)nc2ccccc21 39.8 µM, Cc1cc(C)c(S(=O)(=O)N2CCOCC2)cc1C 11.2 µM, Cc1ccccc1NC(=O)CSC(=O)c1ccccc1 89.1 µM, CN(C)/C=C1/Nc2ccccc2C1=O 50.1 µM, CCOc1ccc(N2C(=O)/C(=C/c3ccc(C)o3)N(C)C2=S)cc1 35.5 µM, Nc1ccc2[nH]c(=S)sc2c1 3.55 µM, O=C1C(Cl)=C(Oc2ccccc2)C(=O)c2ccccc21 1 µM, O=C(CN1CCCCCC1)Nc1ccc(Br)cc1[N+](=O)[O-] 44.7 µM, O=C(Nc1nc(-c2ccncc2)cs1)C1COc2ccccc2O1 (stereo not drawn) 50.1 µM
